The record followed here is PubChem BioAssay (NCATS).

Test [1] can be described thus: qHTS assay to identify small molecule inhibitors of chordoma cells - UCH-1 (AID 1259355). Also: nearly all actives have a fitted effect of over 55% in size. Also: potency is read from the fitted curve at half-maximal effect. The conditions noted are these: UCH-1 chordoma viability, CellTiter-Glo, 48 h, combination, with auranofin plus four topoisomerase inhibitors; series mostly up to 46.1 µM. The method, boiled down: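 Luminescent ATP read-out (CellTiter-Glo, 30min at room temperature) measured viability of UCH-1 cells exposed for 48hr to test drugs at 15 concentrations, co-dosed with a five-agent combination of auranofin, camptothecin, doxorubicin, rubitecan and topotecan.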

A short description of test [2]: qHTS assay to identify small molecule inhibitors of chordoma cells - UCH-2 (AID 1259356). Also: potency is read from the fitted curve at half-maximal effect. The conditions noted are these: UCH-2 chordoma viability, CellTiter-Glo ATP luminescence, 48 h; series mostly up to 46.1 µM.
Test [3] is described as follows: P-glycoprotein substrates identified in KB-8-5-11 adenocarcinoma cell line, qHTS therapeutic library screen (AID 1346987). Also: nearly all actives have a fitted effect of over 65% in size. Also: potency is read from the fitted curve at half-maximal effect. As to conditions: KB-8-5-11 (P-gp overexpressing) viability, CellTiter-Glo, 72 h; series mostly up to 44.5 µM. In a few lines:
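P-gp-mediated resistance screen: KB-8-5-11 cells treated 72 h with compounds in dose-response. CellTiter-Glo viability.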

Test [4] is described as follows: qHTS profiling for inhibitors of Plasmodium falciparum (3D7) proliferation (AID 743322).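 Also: infected erythrocytes exposed to compound for 72 h before lysis; 100% = DMSO vehicle wells and 0% = 0.29 µM artemisinin.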 The conditions noted are these: P. falciparum 3D7 proliferation; at 28.7 µM (top of the series) unless noted. The method, boiled down: (§1)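 Erythrocytes infected with P. falciparum (0.3% parasitemia, 2.5% hematocrit) incubated with compounds 72 h at 37 C, 5% CO2. Lysis with saponin/Triton buffer containing SYBR Green I, overnight at room temperature in the dark; DNA fluorescence (485/535 nm) normalised to 0.29 uM artemisinin and DMSO.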

A short description of test [5]: qHTS profiling for inhibitors of Plasmodium falciparum (DD2) proliferation (AID 743323; call rule not given here). As to conditions: lower = more inhibition; at 28.7 µM (top of the series) unless noted. The method, boiled down:
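Parasite DNA quantified by SYBR Green fluorescence (ex 485, em 535 nm) after saponin/Triton lysis and overnight dark incubation. Cultures: 0.3% parasitemia, 2.5% hematocrit, 72 h, 37 C; data scaled between DMSO and 0.29 uM artemisinin.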

The nature of test [6]: qHTS profiling of the MIPE4 collection as inhibitors of Plasmodium falciparum (3D7) proliferation (AID 743344; call rule not given here;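 also: scaled between DMSO vehicle wells and 0.29 µM artemisinin as full inhibition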). As to conditions: P. falciparum 3D7 in erythrocytes, SYBR Green DNA fluorescence, 72 h; at 28.5 µM (top of the series) unless noted. The method, boiled down:
as §1

A short description of test [7]: qHTS profiling of the MIPE4 collection as inhibitors of Plasmodium falciparum (DD2) proliferation (AID 743345; call rule not given here). As to conditions: P. falciparum Dd2 in erythrocytes, SYBR Green DNA, 72 h; at 28.5 µM (top of the series) unless noted. The method, boiled down:
as §1

A short description of test [8]: qHTS profiling of the MIPE4 collection as inhibitors of Plasmodium falciparum (DD2) proliferation (Rep 2) (AID 743346; call rule not given here). As to conditions: P. falciparum Dd2 in erythrocytes, SYBR Green DNA, 72 h; at 28.5 µM (top of the series) unless noted. In a few lines: as §1
A short description of test [9]: qHTS profiling of the MIPE4 collection as inhibitors of Plasmodium falciparum (HB3) proliferation (AID 743347; call rule not given here;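 also: plate controls were DMSO vehicle wells for no effect and artemisinin wells for full effect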). As to conditions: P. falciparum HB3 in erythrocytes, SYBR Green DNA, 72 h; at 28.5 µM (top of the series) unless noted. In a few lines: as §1
Test [10] is described as follows: P-glycoprotein substrates identified in KB-3-1 adenocarcinoma cell line, qHTS therapeutic library screen (AID 1346986). Also: nearly all actives have a fitted effect of over 60% in size. As to conditions: KB-3-1 parental cells viability, CellTiter-Glo, 72 h; series mostly up to 44.5 µM. In a few lines: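 KB-3-1 parental cells and P-gp-overexpressing KB-8-5-11 (colchicine omitted during assay) plated at 500 cells/well, dosed in dose-response, incubated 72 h at 37 degree C. CellTiter-Glo luminescence read; KB-8-5-11 also tested with tariquidar.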

Records with an inconclusive call do not appear. Calls of active or inactive are those of the source. Unless noted, calls follow the shape of the dose curve; as a rule, active = well fitted curve in the direction sought with a large enough effect; inconclusive = small, poorly fitted or top-dose-only effect, or another doubt; inactive = no such curve, though single readings can be large; an effect the other way counts as inactive or inconclusive.

Take `CC(C)(C)C1(O)CCN2CC3c4ccccc4CCc4cccc(c43)C2C1` (centres undefined): the Potency result in test [1] and in [2] was “inactive” throughout.

With `CC(C)(C)NC(=O)[C@@H]1C[C@@H]2CCCC[C@@H]2CN1C[C@@H](O)[C@H](Cc1ccccc1)NC(=O)[C@H](CC(N)=O)NC(=O)c1ccc2ccccc2n1`, the Potency entry in test [1], in [2] and in test [3] was “inactive” throughout.

Consider `Cc1ccccc1OCC(O)CNCCOc1ccc(C(N)=O)cc1` (centres undefined), for which the Potency result in test [1] and in test [2] was “inactive” each time.

On to `C[C@@H]1[C@H](O)[C@@H](C)/C=C/C=C\C=C\C=C\C=C\C=C\C=C\[C@H](O[C@@H]2O[C@H](C)[C@@H](O)[C@H](N)[C@@H]2O)C[C@@H]2O[C@](O)(C[C@@H](O)C[C@@H](O)[C@H](O)CC[C@@H](O)C[C@@H](O)CC(=O)O[C@H]1C)C[C@H](O)[C@H]2C(=O)O` (stereo in doubt), for which the Potency result in test [1] and in test [2] was “inactive” in each case.

With `CC(C(=O)O)c1ccc(N2Cc3ccccc3C2=O)cc1` (centres undefined), the Potency result in [1] and in test [3] was “inactive” throughout.

With `COc1cc([C@@H]2c3cc4c(cc3[C@@H](O[C@@H]3O[C@@H]5CO[C@@H](C)O[C@H]5[C@H](O)[C@H]3O)[C@H]3COC(=O)[C@H]23)OCO4)cc(OC)c1O`, the Potency result in test [1], in test [2] and in test [3] was “inactive” in each case.

Regarding `CC1=C(/C=C/C(C)=C/C=C/C(C)=C/C=C/C=C(C)/C=C/C=C(C)/C=C/C2=C(C)C(=O)CCC2(C)C)C(C)(C)CCC1=O`, the Potency result in test [1], in [2] and in test [3] was “inactive” each time.

Regarding `CC[C@H]1OC(=O)[C@H](C)[C@@H](O[C@H]2C[C@@](C)(OC)[C@@H](O)[C@H](C)O2)[C@H](C)[C@@H](O[C@@H]2O[C@H](C)C[C@H](N(C)C)[C@H]2O)[C@](C)(O)C[C@@H](C)/C(=N\OCOCCOC)[C@H](C)[C@@H](O)[C@]1(C)O`, the Potency entry in test [1], in [2] and in [3] was “inactive” each time.

`C#CCOc1ccc2c(C)cc(=O)oc2c1`: the Potency result in test [1], in test [2] and in [3] was “inactive” each time.

With `CO[C@@H]1[C@@H](O[C@@H]2O[C@H](C)[C@@H](O[C@H]3C[C@@](C)(O)[C@@H](OC(=O)CC(C)C)[C@H](C)O3)[C@H](N(C)C)[C@H]2O)[C@@H](CC=O)C[C@@H](C)C(=O)/C=C/C2OC2C[C@@H](C)OC(=O)C[C@H]1OC(C)=O` (some centres undefined), the Potency result in [1] and in test [3] was “inactive” in each case.

`Nc1ccn([C@H]2CS[C@@H](CO)O2)c(=O)n1`: the Potency entry in test [1] and in test [2] was “inactive” each time.

The compound `CCN(CC)Cc1cc(Nc2ccnc3cc(Cl)ccc23)ccc1O` registered a remaining parasite growth % (stronger effect = lower value) in test [4] of 1.29% [at 9.63 µM]. In [5], this compound yielded an activity, percent of control of 2.43% [at 9.63 µM]. In test [6], this compound gave a parasite growth, % of DMSO control of 4.69% [at 9.64 µM]. This compound also came in with a parasite growth remaining, % of DMSO control (lower = more inhibition) in test [7] of 9.46% [at 9.64 µM]. Also, in test [8], the parasite growth, % of control (lower = inhibition) was found to be 11.1% [at 9.64 µM]. The growth, % of control in test [9] was found to be 3.47% [at 9.64 µM]. The Potency entry in test [1] and in test [2] was “inactive” in each case.

With `COC(=O)C1=C(C#N)NC(C)=C(C(=O)OC(C)C)C1c1cccc([N+](=O)[O-])c1` (centres undefined), the Potency result in test [1] and in [2] was “inactive” in each case.

On to `CCOc1ccc(N=Nc2ccc(N)cc2N)cc1`, for which the Potency entry in test [1] and in [2] was “inactive” each time.

In the case of `CCCCCCCCCCCCCCCC(=O)OCC(COC(=O)CCCCCCCCCCCCCCC)OC(=O)CCCCCCCCCCCCCCC`, the Potency entry in test [1], in test [2] and in test [3] was “inactive” in each case.

In the case of `C[C@]12O[C@H](C[C@]1(O)CO)n1c3ccccc3c3c4c(c5c6ccccc6n2c5c31)CNC4=O`, the values for the Potency in test [1], in [2] and in test [3] were 11.2 µM (active), 10.3 µM (active) and 4.61 µM (active), respectively.

As to `COc1ccc2c3c1O[C@H]1C[C@@H](O)C=C[C@@]31CCN(C)C2`, the Potency result in [1], in test [10] and in test [3] was “inactive” throughout.

Turning to `CCN(CC)CCOc1ccc(-c2nc3cc(Cl)ccc3s2)cc1`, the Potency entry in [1] and in [2] was “inactive” throughout. Besides, the Potency in test [3] is 18.4 µM (active).

Regarding `Cc1ccccc1`, the Potency entry in test [1], in [2] and in test [3] was “inactive” each time.

As to `C#C[C@]1(O)CC[C@H]2[C@@H]3CCC4=C/C(=N/O)CC[C@@H]4[C@H]3CC[C@@]21CC`, in test [1], the Potency result is “inactive”. In addition, the Potency in test [3] was 5.8 µM (active).

For the compound `CNC(C)[C@@H]1CC[C@@H](N)[C@@H](O[C@H]2[C@H](O)[C@@H](O[C@H]3OC[C@](C)(O)[C@H](NC)[C@H]3O)[C@H](N)C[C@@H]2N)O1` (some centres undefined), the Potency result in test [1] and in test [2] was “inactive” throughout.

Consider `Cc1cc(/C=C/c2ccc3cc(N(C)C)ccc3[n+]2C)c(C)n1-c1ccccc1`, for which the Potency in [1] is 5.01 µM (active). Also, the Potency entry in [2] and in test [3] was “inactive” in each case.

With `CC1=C(/C=C/C(C)=C/C=C/C(C)=C/CO)C(C)(C)CCC1`, the Potency entry in test [1], in test [2] and in test [3] was “inactive” each time.
